From PubChem BioAssay
In the library only some 7.8% were active in any assay of this set; here they are far more common.
Lassa entry inh – blocks Lassa virus binding to or entry into cells; Potency, µM (titrated, usually from 37.9 µM), inactives show at the highest dose activity change, negative = inhibition, usual class: inhibitors; 300,000 tested, 1.2% active; Lassa virus pseudotype entry inhibition, cell reporter; calls by dose curve; tested in HEK293 cells; also: potency is read from the fitted curve at half-maximal effect; nearly all actives have a fitted effect of over 50% in size
VACV mCherry inh – inhibitors of vaccinia virus infection (mCherry reporter signal). 310,000 tested, 0.63% active. AID 720579. Potency, µM (titrated, usually from 36.5 µM), inactives show at the highest dose activity change, negative = inhibition, usual class: inhibitors. Vaccinia virus mCherry reporter infection, fluorescence; calls by dose curve; tested in A549 cells; also: potency is read from the fitted curve at half-maximal effect; nearly all actives have a fitted effect of over 35% in size
Vaccinia Venus – inhibitors of vaccinia virus (Venus reporter); 330,000 tested, 0.46% active; Potency, µM (series often up to 36.5 µM), for the others: at the top dose activity change, negative = inhibition, usual class: inhibitors; Vaccinia virus Venus reporter expression, fluorescence; AID 720580; calls by dose curve; tested in A549 cells; also: potency is read from the fitted curve at half-maximal effect; nearly all actives have a fitted effect of over 30% in size
HCMV antiviral – blocks human cytomegalovirus replication; HFF cells, HCMV-luciferase reporter, 72 h; active compounds read low; activity change, negative = inhibition, % at 57.5 µM; 410,000 tested, 4.5% active; AID 1259415; in the data active = activity change below about -60%; inconclusive = no clear call, values can overlap the other calls; inactive = above about -39%
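Two-dose cell screen: HFF monolayers treated with compounds and infected with luciferase-expressing HCMV at 1 PFU/cell, 72 h at 37C, then lysed for luciferase measurement.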
HCV inhibitor – HCV inhibition; Huh7.5.1 HCVcc-Cre infection, luciferase reporter, 44 h; Potency, µM (top dose mostly 41.8 µM), inactives show at the top dose activity change, negative = inhibition, usual class: inhibitors; 340,000 tested, 3.4% active; AID 651820; active = well fitted inhibition curve with a large enough effect; inconclusive = small, poorly fitted or top-dose-only effect, or another doubt; inactive = no such curve, though single readings can be large or run the other way; also: potency is read from the fitted curve at half-maximal effect
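Luciferase read-out (15 sec integration) after a 15 min room-temperature substrate step quantifies HCVcc-Cre infection. Cells, 1,000 per well, had compound added 4 h post-plating, then virus at ~0.5 moi, and were cultured 44 h.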
Marburg entry inh – blocks Marburg virus binding to or entry into cells. AID 540276. Marburg virus pseudotyped entry inhibition, cell reporter. 300,000 tested, 1.8% active. Potency, µM (series often up to 37.8 µM), without a hit: at the highest dose activity change, negative = inhibition, most hits filed as inhibitors; calls by dose curve; tested in HEK293 cells; also: potency is read from the fitted curve at half-maximal effect
Starred values were filed as active, the others as inactive; i = inactive; ? = inconclusive; · = not tested or not shown; [ ] = another dose, or the depositor's remark. % is scaled to controls: 0 for no effect and ±100 for the full control effect.

SMILES	Lassa entry inh	VACV mCherry inh	Vaccinia Venus	HCMV antiviral	HCV inhibitor	Marburg entry inh
O=C(NNc1nc(-c2ccc(F)cc2)cs1)c1ccccc1	?	-16.5%	-14.4%	-98.6*	?	?
CCc1nc(N2CCCC2)c(C#N)c2c1CCCC2	17.9%	-11.0%	2.0%	-80.0*	0.1%	12.4%
O=C(C1CCN(S(=O)(=O)c2ccccc2F)CC1)N1CCN(Cc2ccc3c(c2)OCO3)CC1	·	·	·	-33.1	12.6µM*	·
Cc1cccc(NC(=O)COC(=O)CCc2c[nH]c3ccccc23)c1C	·	·	·	-24.9	-3.6%	·
N#Cc1ccccc1NC(=O)c1cc2c(=O)n3ccccc3nc2s1	2.8%[46.1 µM]	-7.6%	-9.1%	1.2	·	?
COc1ccc(/C=C2/CSC/C(=C/c3ccc(OC)c(OC)c3)C2=O)cc1OC	3.16µM*	2.51µM*	?	-101.2*	?	3.55µM*
C=CCOc1ccccc1CNCc1cccnc1	0.5%	·	·	1.7	12.6%	4.8%
CCOC(=O)N1CCN(C(=O)c2ccccc2NC(C)=O)CC1	-7.4%	4.2%	-5.5%	1.8	3.3%	7.3%[46.1 µM]
COc1ccccc1N1CCN(c2ncnc3c2cnn3-c2cccc(Cl)c2)CC1	-1.5%[46.1 µM]	-4.3%	8.1%	7.3	·	·
Cc1ccc(N2CC(NC(=O)/C=C\c3ccc4c(c3)OCO4)CC2=O)cc1C (centres undefined)	-20.9%[46.1 µM]	-1.7%[7.34 µM]	-3.1%[7.34 µM]	112.7	·	·
CC(C)Cn1c(N)c(C(=O)CSc2ccc3c(c2)OCCO3)c(=O)n(C)c1=O	?	·	·	-94.3*	2µM*	?
Cc1cc(N2CCN(c3nc4ccccc4s3)CC2)n2ncnc2n1	?	·	·	-101.8*	3.16µM*	?
O=C(O)CCn1c(=O)[nH]c2ccccc2c1=O	·	-14.3%	-6.9%	37.6	2.4%	·
CCCCCCCCN1[C@@H](CC(=O)OC)c2ccc(/C=C/C(=O)OC)cc2S1(=O)=O	·	-3.6%	-19.5%	·	·	·
O=C(N/N=C/c1ccccn1)c1cc(-c2ccc(Cl)cc2)nc2ccccc12	?	-14.3%	-11.3%	9.4	35.3%	?
O=C(CCc1ccccc1)NNC(=O)c1ccccc1C(=O)O	4.61µM*	-7.4%	-4.9%	38.2	27.1%	-1.6%
C#CCN(C1CCCC1)S(=O)(=O)C=C	·	?	-70.1%	·	·	·
CC1=C(C(=O)Nc2cc(C)cc(C)c2)C2(CCCCC2)OC1=O	25.7%[46.1 µM]	-7.8%	-7.5%	16.0	·	3.5%[46.1 µM]
O=[N+]([O-])c1ccc(/C=C/c2ccc3cccc([N+](=O)[O-])c3n2)cc1	-15.0%	-3.8%	-11.2%	?	-8.9%	?
CC(C)(C)NC(=O)C(c1ccc(-c2ccccc2)cc1)N(C[C@H]1CC[C@@H]([C@@H]2CC[C@H](CO)O2)O1)C(=O)c1ccc2ccccc2c1 (some centres undefined)	·	-7.0%	-9.9%	-100.3*	?	·
CC1(C)CC(NC(=O)COc2ccc(Cl)cc2Cl)CC(C)(C)N1	·	-2.9%	2.7%	0.0	?	-1.2%[46.1 µM]
CCc1ccc(N(C(=O)c2snc(C(N)=O)c2N)C(C(=O)NCC2CCCO2)c2ccco2)cc1 (centres undefined)	-15.4%	i	0.4%	-60.4*	-10.2%	-14.0%[46.1 µM]
CN(C)CCCNC(=O)[C@@H]1[C@@H](CO)[C@@H]2Cn3c(cccc3=O)[C@H]1N2C(=O)Nc1cc(F)ccc1F	·	·	·	1.4	·	·
COc1ccccc1CCNC(=O)c1ccc(OC)c(OC2CCN(C(C)C)CC2)c1	16.9%	-18.9%	-13.2%	-62.2*	-2.3%	29.2%
CC1CC(CC(=O)NNc2nc(-c3ccccc3)cs2)C(=O)O1 (centres undefined)	·	·	·	18.6	-7.0%	·
SMILES	Lassa entry inh	VACV mCherry inh	Vaccinia Venus	HCMV antiviral	HCV inhibitor	Marburg entry inh
COc1cc(NC(=O)c2ccc(-c3nc(COc4ccccc4)c(C)o3)cc2)cc(OC)c1	?	-16.1%[7.34 µM]	-21.3%[7.34 µM]	-77.9*	·	·
CCS(=O)(=O)c1ccccc1C(=O)Nc1ccc(-c2nc3ccccc3s2)cc1	-21.4%[46.1 µM]	-4.9%[7.34 µM]	-12.1%[7.34 µM]	28.5	·	·
Cc1cccnc1NC(=O)c1ccc([N+](=O)[O-])o1	-22.2%	-25.8%	-10.4%	-76.0*	5.0%	5.5%
N#Cc1cc2c(nc1SCC(=O)Nc1ccc(OC(F)(F)F)cc1)C1CCN2CC1	-29.3%[46.1 µM]	-27.3%	-17.8%	-71.9*	·	·
Cc1ccc(C(=O)N(C)CC(=O)Nc2ccc(Cl)c(C(F)(F)F)c2)cc1S(=O)(=O)N1CCCCC1	·	·	·	-33.7	7.94µM*	·
Cc1ccc(NC(=O)CSc2nc(-c3cccs3)cc(C(F)(F)F)n2)cc1C	?	-26.2%	-21.7%	-19.2	·	?
CCOC(=O)C(C)CC(C)C(=O)N1CCOCCOCCN(C(=O)C(C)CC(C)C(=O)OCC)CCOCC1 (centres undefined)	0.1%	·	·	36.8	-4.2%	-10.5%
CN(C(=O)COc1ccccc1C(=O)Nc1ccccc1)c1ccccc1	·	0.5%	-14.1%	·	·	·
OCCN1CCN(CCCN2c3ccccc3C=Cc3ccccc32)CC1	?	·	·	-24.0	·	7.94µM*
C=C1CC(Cn2cc(Br)c(=O)[nH]c2=O)(c2ccc(-c3ccccc3)cc2)OC1=O (centres undefined)	?	2.82µM*	7.94µM*	-96.9*	?	?
C=Cn1cc[n+](CC(=O)c2ccc(-c3ccccc3)cc2)c1	-24.1%[46.1 µM]	i	-0.4%	-62.8*	?	12.4%[46.1 µM]
CC(NC1=CC(=O)c2cccnc2C1=O)C(O)c1ccccc1 (centres undefined)	?	?	10µM*	-99.3*	?	11.2µM*
Cc1cc(N=O)no1	·	·	·	3.9	·	·
CCC(=O)OCOc1ccc(/C=C2/CCC(CN(C)C)C2=O)cc1 (centres undefined)	?	i	-13.7%	?	?	?
COC(=O)Cc1ccc(NC(=S)N2CCN(c3cc(Cl)ccc3C)CC2)cc1	-25.1%	-18.7%	-12.6%	-69.9*	10µM*	?
CC(=O)c1cccc(NC(=O)c2cc3nc(-c4ccc(Br)cc4)cc(C(F)(F)F)n3n2)c1	10.0%[46.1 µM]	12.6µM*	?	-4.9	·	·
Cc1ccc(-n2nc(C)c(NC(=O)CCl)c2C)cc1	10µM*	?	?	-100.6*	?	?
CC(=O)Nc1ccc(N(C(=O)Cc2c[nH]c3ccccc23)C(C(=O)NC2CCCCC2)c2ccco2)cc1 (centres undefined)	5.8µM*	-34.5%	?	?	?	-16.4%
CC(=O)OC1=CN(Cc2ccccc2)S(=O)(=O)c2ccccc21	-18.2%[46.1 µM]	?	?	-4.7	·	8.4%[46.1 µM]
Cc1cccc(-n2c(/C=C/c3ccc([N+](=O)[O-])o3)nc3ccccc3c2=O)c1	?	-7.0%	-10.0%	-103.7*	10µM*	?
COCC(=O)Nc1cc(C(=O)NC2CCCc3ccccc32)c2c(c1)nc(-c1ccncc1)n2C (centres undefined)	·	-14.1%	-8.1%	·	·	·
CC(C)(C)c1cc(C(=O)N/N=C/c2ccc(F)cc2)n(-c2ccccc2)n1	-22.4%	-11.1%	-22.8%	-74.4*	?	?
NC(=O)[C@H]1CC2(CC(c3cccc(NC(=O)CC(c4ccccc4)c4ccccc4)c3)=NO2)CN1C(=O)CC(c1ccccc1)c1ccccc1 (some centres undefined)	·	-4.7%	-25.9%	-33.2	-20.5%	·
